Test [1] is described as follows: liver-stage malaria parasite growth inhibition, primary screen, cell-based, HepG2, luciferase luminescence, HepG2 viability (AID 624349).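 Note: 100% = mean of DMSO negative control wells on the same plate.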 To be noted: P. berghei liver stage in HepG2, luciferase luminescence, concentration not given here; parasite load remaining: stronger effect = lower value; viability: measured here: HepG2 viability without parasites.
The test system of test [2] is Hepatitis C virus NS3 helicase. The test is described as follows: HCV NS3 helicase inhibitors, primary screen, biochemical, fluorescence polarization, LOPAC1280 library (AID 687035; in the data active = inhibition above about 37%). To be noted: Purified HCV NS3 helicase, Cy5-dT15 ssDNA binding fluorescence polarization; stronger effect = higher value; concentration not given here. A general note: In fluorescence polarisation assays a small probe gives low polarisation when free and higher when bound to something large.

The nature of test [3]: Cy5 fluorescence quenching or enhancement artefacts, artefact control for HCV NS3 helicase inhibitor project, biochemical, LOPAC1280 (AID 687037; call rule not given here). To be noted: Cy5-DNA-NS3h complex fluorescence interference counterscreen. In general terms: The purpose of a counterscreen is to sort out artefacts and off-target activity.
Test [4] in a line: stimulators of nuclear beta-catenin in C2C12, primary screen, imaging, WNT3A-conditioned medium, mouse C2C12, NPC library (AID 1117326; in the data active = nuclear beta-catenin stimulation mostly above about 4.2%, no sharp cut-off; inactive = mostly below about 10%). To be noted: stronger effect = higher value.
The nature of test [5]: stimulators of insulin release from INS-1E, primary screen, cell-based, 5 mM glucose, NPC library (AID 1117329;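 active = compound raises insulin release from rat beta cells at 5 mM glucose, no numeric limit stated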). To be noted: rat INS-1E insulin secretion, at 10 µM, stronger effect = higher value.
Test [6] is described as follows: growth inhibition of GSK3B-pretreated HCT116 cells – cell-based, CellTiter-Glo, 0.2 to 20 µM (AID 1117336;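 active = compounds lowering colon cancer cell viability after pretreatment blocking the GSK3B kinase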). To be noted: HCT116 viability after GSK3B inhibitor, at 20 µM, stronger effect = higher value. In general terms: In ATP-based viability assays light output follows the ATP content of the culture.
The nature of test [7]: inhibition of endothelial tube formation, primary screen, imaging, VEGF stimulated, CD31 staining, tube area, NPC library (AID 1117340;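 active = compound that reduces growth-factor-driven endothelial tube area in a mixed cell culture, no cutoff stated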). To be noted: VEGF-stimulated ADSC/ECFC co-culture, at 10 µM, stronger effect = higher value.
Test [8] is described as follows: glucagon-like peptide 1 release enhancers, primary assay, NCI-H716 cell line, NPC library (AID 1117341;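 active = compound raises GLP1 secretion from the human gut endocrine cells, with no numeric limit stated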). To be noted: NCI-H716 cells, at 10 µM, stronger effect = higher value.
Test [9] in a line: HCT116 colon cancer cell growth inhibition, primary screen, CellTiter-Glo luminescence, NPC library (AID 1117342;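 active = compounds that lower survival of HCT116 colon cancer cells in the luminescence readout, no numeric limit stated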). To be noted: at 20 µM (top of the series).
Test [10] in a line: CellTiter-Glo luminescent readout of SW480 viability loss, NPC library primary (AID 1117343;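 active = compounds that lower viability of the colon cancer cells in the luminescence readout, with no numeric limit stated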). To be noted: CellTiter-Glo luminescence; at 20 µM (top of the series).
The nature of test [11]: decreased DLD-1 cellular survival, CellTiter-Glo luminescent readout, NPC compound collection, primary HTS (AID 1117346;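 active = compounds that lower survival of DLD-1 colon cancer cells in the luminescence readout, no cutoff given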). To be noted: DLD-1 viability, CellTiter-Glo luminescence; at 20 µM (top of the series).
Test [12] deals with 6-phosphogluconate dehydrogenase, decarboxylating (Homo sapiens) (UniProt P52209). Put plainly: 6PGD enzyme inhibitors, primary screen, biochemical, human, recombinant enzyme, NADPH absorbance (AID 1159550;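 active = at least 20% inhibition of 6-phosphogluconate dehydrogenase activity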). To be noted: recombinant 6PGD, NADPH absorbance 341 nm; at 10 µM; stronger effect = higher value.

“And” between values parts separate entries of the source, which are not always exact repeats. Equal values may be shown once. The source made the active and inactive calls. Cut-off read from the data, not from the text of the source, unless noted: active = parasite load remaining mostly below about 12% (no sharp cut-off); inactive = mostly above about 10%.

6-phosphogluconate dehydrogenase, decarboxylating (Homo sapiens), sequence (P52209 whole entry, looked up): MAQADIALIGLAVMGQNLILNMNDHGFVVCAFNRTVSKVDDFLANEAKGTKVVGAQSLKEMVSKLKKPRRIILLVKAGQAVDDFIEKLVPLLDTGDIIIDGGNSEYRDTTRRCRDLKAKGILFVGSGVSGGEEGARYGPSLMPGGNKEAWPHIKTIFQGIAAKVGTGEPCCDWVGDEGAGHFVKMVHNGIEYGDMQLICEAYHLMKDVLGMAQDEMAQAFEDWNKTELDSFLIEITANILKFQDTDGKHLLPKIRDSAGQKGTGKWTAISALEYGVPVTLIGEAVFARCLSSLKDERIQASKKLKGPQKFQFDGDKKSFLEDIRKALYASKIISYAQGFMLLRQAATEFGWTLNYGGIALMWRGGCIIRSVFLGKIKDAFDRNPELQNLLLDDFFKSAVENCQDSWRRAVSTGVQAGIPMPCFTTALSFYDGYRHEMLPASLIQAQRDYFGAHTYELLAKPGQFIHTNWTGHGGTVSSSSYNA

With `O=C(O)CCCCCCCC(=O)O`, the parasite load remaining in [1] was 102% (inactive) and 78.4% (inactive). Further, in test [1], the viability (commonly a read-out of living cells in per cent, often relative to untreated cells) is 69% and 83.5%. Moreover, the figures for the inhibition in test [2] and in [12] were 0% (inactive) and -2.42% (inactive), respectively. For the same compound, in [3], the fluorescence ratio (interference) is 0.9 (inactive). Further, the nuclear beta-catenin stimulation was 0.3% (inactive) in [4] (at 10 µM) and -0.5% in test [4] (stimulation, at 2 µM). Moreover, the insulin secretion stimulation in test [5] is 0.4% (inactive). Besides, the viability decrease in [6] was -10.2% (inactive). For the same compound, in test [7], the tube area decrease is 2.7% (inactive). Also, in test [8], the GLP1 secretion stimulation is -4.7% (inactive). The inhibition of viability in [9] is -4.13% (inactive). Further, the viability decrease (inhibition) in test [10] is 15% (inactive); in test [11] it was -3.7% (inactive).
`NC(CO)C(=O)NNCc1ccc(O)c(O)c1O` (stereo not drawn): the inhibition – broadly, the change of the read-out against control, counted positive when it falls – was 1% (inactive) in test [2] and -10.3% (inactive) in [12]. Moreover, the fluorescence ratio (interference) in test [3] is 1 (inactive). Further, the nuclear beta-catenin stimulation in test [4] (at 10 µM) is 13.1% (inactive); in test [4] (stimulation, at 2 µM) it was 3.8%. The insulin secretion stimulation in test [5] is 2.2% (inactive). Also, the viability decrease in [6] was 55.6% (active). Besides, in test [7], the tube area decrease was -12.6% (inactive). In test [8], the GLP1 secretion stimulation was 8.5% (inactive). Moreover, in test [9], the inhibition of viability was 84.4% (active). Besides, the viability decrease (inhibition) in test [10] is 145% (active); in test [11], 103% (active).
Consider `C[C@]12C=CC(=O)C=C1CC[C@H]1[C@@H]3C[C@@H](O)[C@](O)(C(=O)CO)[C@@]3(C)C[C@H](O)[C@@]12F`, for which the parasite load remaining in test [1] was 59.1% (inactive) and 78.5% (inactive) and 29.4% (inactive). For the same compound, the viability in test [1] is 105% and 93.7% and 75%. For the same compound, the inhibition in test [2] is -2% (inactive); in test [12], -17.6% (inactive). Further, the fluorescence ratio (interference) in [3] was 1 (inactive). In addition, the nuclear beta-catenin stimulation in test [4] (at 10 µM) is -1.1% (inactive); in test [4] (stimulation, at 2 µM), -0.2%. The insulin secretion stimulation in [5] was -0.5% (inactive). For the same compound, the viability decrease in test [6] was 8.2% (inactive). Besides, the tube area decrease in test [7] was -16.1% (inactive). Besides, the GLP1 secretion stimulation in [8] is -3.1% (inactive). In addition, in [9], the inhibition of viability was 11% (inactive). Besides, the viability decrease (inhibition) in test [10] was 13.3% (inactive); in [11] it was 14.8% (inactive).
For `COc1ccc(CN(CCN(C)C)c2ccccn2)cc1`, the inhibition in test [2] was 3% (inactive); in test [12] it was 4.83% (inactive). For the same compound, the fluorescence ratio (interference) in test [3] was 1 (inactive). For the same compound, the nuclear beta-catenin stimulation was 0.1% (inactive) in [4] (at 10 µM) and 7.7% in test [4] (stimulation, at 2 µM). The insulin secretion stimulation in [5] is 68.9% (active). The viability decrease in test [6] is 3.3% (inactive). Moreover, the tube area decrease in [7] is 14.4% (inactive). For the same compound, the GLP1 secretion stimulation in test [8] was 1.2% (inactive). In addition, in [9], the inhibition of viability is -7.7% (inactive). The viability decrease (inhibition) in test [10] was 22.5% (inactive); in test [11], -34.8% (inactive).
Regarding `CN(C)CCC(c1ccccc1)c1ccccn1` (stereo not drawn), the inhibition was -1% (inactive) in test [2] and -0.335% (inactive) in [12]. For the same compound, in test [3], the fluorescence ratio (interference) is 0.9 (inactive). For the same compound, the nuclear beta-catenin stimulation in test [4] (at 10 µM) is 0.4% (inactive); in [4] (stimulation, at 2 µM), 1.1%. For the same compound, in test [5], the insulin secretion stimulation was 1.3% (inactive). In addition, in [6], the viability decrease was -40.9% (inactive). In addition, in test [7], the tube area decrease was 1.9% (inactive). The GLP1 secretion stimulation in [8] is 1.5% (inactive). Further, the inhibition of viability in test [9] is 3.55% (inactive). Besides, the viability decrease (inhibition) in test [10] is 12.1% (inactive); in test [11], -7.2% (inactive).
Take `CC(=O)OCC1=C(C(=O)O)N2C(=O)[C@@H](NC(=O)Cc3cccs3)[C@H]2SC1`: the parasite load remaining in test [1] was 98.3% (inactive) and 75.9% (inactive) and 62% (inactive). The viability in test [1] was 104% and 75.3% and 99.8%. Besides, the figures for the inhibition in test [2] and in test [12] were 0% (inactive) and 4.29% (inactive), respectively. Also, the fluorescence ratio (interference) in test [3] is 1 (inactive). Besides, the nuclear beta-catenin stimulation was 2.4% (inactive) in test [4] (at 10 µM) and 4.2% in test [4] (stimulation, at 2 µM). The insulin secretion stimulation in [5] was 3.6% (inactive). In test [6], the viability decrease is 33.1% (inactive). The tube area decrease in test [7] is -3.9% (inactive). In addition, in test [8], the GLP1 secretion stimulation was 2.4% (inactive). Further, in [9], the inhibition of viability was 2.9% (inactive). Moreover, the figures for the viability decrease (inhibition) in test [10] and in test [11] were -15.1% (inactive) and -1% (inactive), respectively.
